Source: PubChem
An excerpt weighted towards active compounds, which were near 7.1% of everything screened.
Marburg entry: Marburg virus entry inhibition; Marburg virus pseudotype entry/binding inhibition, cell-based; Potency, µM (titrated, usually from 49.2 µM), most hits filed as inhibitors; actives 6.5% (n = 18,000)
LASV entry inh: blocks Lassa virus binding or cell entry; Lassa virus pseudotyped entry inhibition, cell-based qHTS; Potency, µM (doses to about 49.2 µM), usual class: inhibitors; actives 4.1% (n = 18,000); AID 720533
Numbers stand for hits; 0 = inactive; ? = inconclusive; - = not tested or not shown; ! = a repeat was not active; [ ] = another dose, or the depositor's remark. Calls follow the shape of the full dose curve; tested in HEK293 cells.

SMILES	Marburg entry	LASV entry inh
O=C(NC1CC1)c1ccc(NC(=O)C2CCC2)cc1	0	0
CC(=O)O[C@H]1C[C@H](O[C@H]2[C@@H](O)C[C@H](O[C@H]3[C@@H](O)C[C@H](O[C@H]4CC[C@@]5(C)[C@H](CC[C@@H]6[C@@H]5C[C@@H](O)[C@]5(C)[C@@H](C7=CC(=O)OC7)CC[C@]65O)C4)O[C@@H]3C)O[C@@H]2C)O[C@H](C)[C@H]1O[C@@H]1O[C@H](CO)[C@@H](O)[C@H](O)[C@H]1O	?	0.05µM
O=C(C[C@H]1C(=O)N(c2ccccc2)C[C@@H]1c1ccccc1)Nc1ccccc1	0	0
C=CCN1c2ccc(Br)cc2C(O)CS1(=O)=O (centres undefined)	?	0
COc1ccc(COC(=O)NN=C2C[C@@H](O)[C@@H](O)[C@@H]3[C@H]4C(=O)N(c5ccc(F)cc5F)C(=O)[C@@H]4CC[C@H]23)cc1	0[8.59 µM]	1.3µM
CC12C=CC(=O)C=C1CCC1C2=CCC2(C)C1CC[C@@H]2C(=O)CN1CCN(c2cc(N3CCCC3)nc(N3CCCC3)n2)CC1 (some centres undefined)	18µM!	0
CCCCCCCCCCCCCCCCOP(=O)([O-])OCC[N+](C)(C)C	0	0
COc1ccccc1N1CCN(C[C@@H](C(=O)NC(C)(C)C)c2ccccc2)CC1	0	0
CCN1C(=NCc2cc(OC)c(OC)c(OC)c2)NC(c2ccccc2)C(C(=O)OC)=C1C (centres undefined)	0[8.59 µM]	0[8.59 µM]
COc1ccc2c(c1)-c1nc(-n3ncc(C(=O)NCC4CCCN(C)C4)c3C3CC3)ncc1CC2 (centres undefined)	?	0
Oc1cc2c(cc1O)[C@H]1c3ccccc3CN[C@H]1CC2	25µM	?
CC(C)=CCC12CC3[C@@H](O)C(C(=O)c4ccccc4)(C1=O)C(=O)C(CC=C(C)C)(C2=O)C3(C)C (some centres undefined)	0[8.59 µM]	-
C=CCCCN1C=C(C(=O)OCC)C(c2ccccc2)NC1=O (centres undefined)	0[8.59 µM]	0[8.59 µM]
CC(C)C[C@H]1C(=O)N2CCC[C@@H]2[C@]2(O)O[C@](NC(=O)[C@H]3C=C4c5cccc6[nH]c(Br)c(c56)C[C@H]4N(C)C3)(C(C)C)C(=O)N12	0	0
NC[C@@H]1O[C@H](c2ccccc2)Cc2c1ccc(O)c2O	?	0
CC1(C)CC[C@]2(C(=O)O)CC[C@]3(C)C(=CCC4[C@@]5(C)CC[C@H](O)C(C)(C)[C@@H]5CC[C@]43C)C2C1 (some centres undefined)	0	?
CC(C)=CCCC1(C)C=Cc2c(O)c3c(c(CC=C(C)C)c2O1)OC12C(=CC4CC1C(C)(C)OC2(C/C=C(/C)C(=O)O)C4=O)C3=O (centres undefined)	2.82µM	5.01µM
COc1ccc(C(=O)NCCN2Cc3cc(C)ccc3OC(C)C2)c(OC)n1 (centres undefined)	2µM	0
CC(C)(C)c1cc(O)ccc1O	13µM!	14µM!
COc1cc(OC)c2c(-c3cccc(-c4ccc(OC(F)(F)F)cc4)c3)cc(=O)oc2c1	0	0
CCOC(=O)C1=C(CCl)NC(=O)N(C(C)=O)C1c1ccccc1 (centres undefined)	0[8.59 µM]	-
CC(C)=CCN1CC[C@]2(C)c3cc(O)ccc3C[C@H]1[C@H]2C	?	0
Nc1nccc(-c2c(-c3ccc(F)cc3)nn3cc(C(F)(F)F)ccc23)n1	0	0
CC(C)[C@@H](OCc1ccccc1)[C@H](C)C=NO[C@H](C)c1cn([C@@H]2COC[C@@H]2O)nn1	0[8.59 µM]	0[8.59 µM]
O=C1Nc2ccccc2[C@@]12O[C@H](COc1ccccc1)CC1=C2CCC1	0[8.59 µM]	0[8.59 µM]
SMILES	Marburg entry	LASV entry inh
CC1CC[C@@]2(OC1)O[C@@H]1[C@@H](O)[C@H]3C4CC[C@H]5C[C@@H](O[C@@H]6O[C@H](CO)[C@H](O[C@@H]7O[C@H](CO)[C@@H](O)[C@H](O[C@@H]8OC[C@@H](O)[C@H](O)[C@H]8O)[C@H]7O[C@@H]7O[C@H](CO)[C@@H](O)[C@H](O[C@@H]8O[C@H](CO)[C@@H](O)[C@H](O)[C@H]8O)[C@H]7O)[C@H](O)[C@H]6O)[C@H](O)C[C@]5(C)C4CC[C@]3(C)[C@H]1[C@@H]2C (some centres undefined)	25µM	14µM
CCCC[C@]12Cc3c(ccc4ccccc34)[C@H](O1)C1=C(O2)C(=O)c2ccccc2C1=O	0[8.59 µM]	0[8.59 µM]
CC(=O)N[C@@H](CC(C)C)C(=O)N[C@@H](CC(C)C)C(=O)N[C@H](C=O)CCCN=C(N)N	0.11µM	0
CN(C)Cc1ccccc1-c1ccc2ncnc(NC3CCNCC3)c2c1	7.1µM	0
CN1[C@@H]2CC[C@H]1CC(OC(=O)C(O)c1ccccc1)C2 (some centres undefined)	0	0
CN(C)Cc1ccccc1	0	0
CCOC(=O)CN1C(=O)[C@]2(OCCC=C[C@@H]2C)c2cc(OC)ccc21	0[8.59 µM]	0[8.59 µM]
c1ccc2c(c1)OC[C@@H](C1=NCCN1)O2	11µM	?
CN(CCc1ccc(Cl)c(Cl)c1)C[C@@H](O)COc1ccc(NS(C)(=O)=O)cc1	14µM	0
O=C1/C(=C\c2ccccc2)C[C@@]2(O)[C@H]3Cc4ccc(O)c5c4[C@@]2(CCN3CC2CC2)[C@H]1O5	?	4µM
CC(C)CON=C1C[C@@H](O)[C@@H](O)[C@@H]2[C@H]3C(=O)N(c4ccc(F)cc4F)C(=O)[C@@H]3CC[C@H]12	0[8.59 µM]	0[8.59 µM]
CC(C)C(=O)OCC(=O)[C@@]12O[C@H](C3CCCCC3)O[C@@H]1C[C@H]1[C@@H]3CCC4=CC(=O)C=C[C@]4(C)[C@H]3[C@@H](O)C[C@@]12C	?	28.2µM
COc1ccccc1CNc1nc(-c2ccccc2CN(C)C)nc2ccccc12	11.2µM	?
O=C(/C=C/c1ccc(O)cc1)c1cccs1	0	0
COC(=O)N[C@H](CC(C)=O)c1ccc(Cl)cc1	0[8.59 µM]	0[8.59 µM]
COc1cc(-c2coc3cc(OC)c(OC)c(OC)c3c2=O)cc(OC)c1OC	0	0
C[C@@H]1CC[C@H]2C(=O)N(CC3CCCCC3)C[C@H](O)CN2[C@@H]1c1ccc(Br)cc1	?	0[8.59 µM]
CCCCCCCC[N+](C)(C)CCCCCCCC	16µM	?
CCS(=O)(=O)c1ccc(OC)c(Nc2ncc(-c3cccc(-c4ccccc4F)c3)o2)c1	0	-
Cc1cc(C)c(N(Cc2ccccc2)S(=O)(=O)c2ccc(OCCNC(=O)c3cc4ccccc4o3)cc2)c(C(=O)NO)c1	5µM	13µM
COC(=O)[C@@]1(C=C2c3ccccc3[C@@H](OC)[C@@H]2C)[C@@H]2Oc3ccccc3[C@@H]21	0[8.59 µM]	-
CN1CCC(Nc2ncc3ncnc(Nc4ccc(F)c(Cl)c4)c3n2)CC1	10µM	0
C[C@@H]([C@H](O)c1ccc(O)cc1)N1CCC(Cc2ccccc2)CC1	?	0
Cc1cccc(Nc2ncc(-c3ccccc3)o2)c1	0	-
CC(CCN1CCCc2nc(C)c(C)cc21)=NO[C@H](C)CN1CCCc2nc(C)c(C)cc21	0[8.59 µM]	0[8.59 µM]
